# Laboratory results from PubChem BioAssay AID2685 (National Center for Advancing Translational Sciences (NCATS), 2010).
# In all, about 320,000 compounds went through this assay and about 2,100 (0.66%) were called active. Another 53% or so got no clear call; they are omitted. Calls follow the shape of the dose curve; as a rule, active = well fitted inhibition curve with a large enough effect in the signal ratio, with a control signal flat (not every such curve was filed as active); inconclusive = small, poorly fitted or top-dose-only effect, or effect the other way, or a change in a side signal; inactive = flat fitted curve, though single readings scatter; the % refers to the signal ratio. Only a selection was taken, and actives are over-represented in it overall.
# Assay: qHTS Assay for Lipid Storage Modulators in Drosophila S3 Cells;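 as to cell number change: cells counted by Cell Tracker Red CMTPX staining in the red channel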; as to lipid storage change, negative = inhibition: % is scaled to controls: 0 for no effect and ±100 for the full control effect
# Conditions: BODIPY lipid droplet fluorescence, 18-24 h, cells fed with added oleic acid; cell number change: measured here: cell count max response; series mostly up to 46.1 µM; lipid storage change, negative = inhibition: at the top concentration
# Summary of the method: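 Laser-scanning cytometry quantifies lipid droplet accumulation (500–530 nm total intensity; droplet/cell object ratio) in oleic acid-fed (400 uM added) Drosophila S3 cells treated with a concentration series. 20 uM Triacsin C defined 100% inhibition.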
# Potency is read from the fitted curve at half-maximal effect.
Structure (SMILES),"lipid storage change, negative = inhibition",cell number change,Potency,outcome
COc1ccc(N2C(=O)CC(NC3CCCCNC3=O)C2=O)cc1 (stereo unspecified),-4.85% (inactive),5.19%,–,–
CC1CCc2nc(N)c(C#N)c(-c3cccn3C)c2C1 (stereo unspecified),12% (inactive),–,–,–
Cc1cc(C)c(OCC(=O)Nc2ccc(S(=O)(=O)N3CCOCC3)cc2)c(C)c1,–,10.8%,2.31 µM (active),–
CCOC(=O)C1=C(C)NC(=O)NC1c1ccc(OC(=O)c2ccco2)cc1 (stereo unspecified),3.41% (inactive),-14%,–,–
COCCn1nnnc1SCC(=O)c1ccccc1,–,2.95%,20.6 µM (active),–
O=C(Cn1cnc2ccccc2c1=O)NCCC(=O)Nc1ccccc1C(F)(F)F,–,-3.75%,0.0651 µM (active),–
CC1(C)C2CCC(C2)C1(C)NC(=O)C[N+](C)(C)C (stereo unspecified),–,7.74%,–,inactive
CCN(C(=O)CCN1C(=O)/C(=C/c2ccccc2)SC1=S)C1CCS(=O)(=O)C1 (stereo unspecified),–,-2.83%,18.4 µM (active),–
CC(C)CC(=O)Nc1ccc(C(=O)CN2CCC(C)CC2)cc1,6.1% (inactive),11.5%,–,–
CCN1CCN(c2nc3sc4c(c3c(=O)n2-c2ccc(OC)cc2)CCCCC4)CC1,–,-9.24%,–,inactive
CCOC(=O)C1(Cc2cccc(Cl)c2)CCCN(C(=O)c2cc(C)n(C)n2)C1 (stereo unspecified),–,17.5%,–,inactive
CC(=O)NCC(=O)N(Cc1ccco1)C1(C(=O)NC2CCCC2)CCCCC1,–,17.4%,–,inactive
CC(C)[C@H](NC(=O)C1(c2ccccc2)CCN(C(=O)OC(C)(C)C)CC1)C(=O)O,-1.69% (inactive),0.279%,–,–
CCOc1ccc(NC(=NCc2ccc3c(c2)OCO3)SC2CC(=O)N(c3ccc(OCC)cc3)C2=O)cc1 (stereo unspecified),-5.4% (inactive),1.82%,–,–
O=C(C1=C(O)C(=O)N(CC2CCCO2)C1c1cccc(O)c1)c1ccco1 (stereo unspecified),-14% (inactive),-19.7%,–,–
CCc1cccc(OCC(=O)Nc2ccccc2N2CCCC2)c1,-9.11% (inactive),-24.4%,–,–
O=C(CN1CCN(S(=O)(=O)c2ccc3ccccc3c2)CC1)Nc1ccc(N2CCOCC2)cc1,4.39% (inactive),-8.53%,–,–
CC(=O)N1CCc2cc(S(=O)(=O)Nc3ccc(C)cc3)ccc21,-2.71% (inactive),8.46%,–,–
CN(Cc1ccccc1)S(=O)(=O)c1cccs1,-3.38% (inactive),5.69%,–,–
FC(F)(F)c1ccccc1-n1c(CN2CCCCC2)n[nH]c1=S,-4.58% (inactive),-9.97%,–,–
CC1(C)c2[nH]c3ccccc3c2C[C@H]2C(=O)N(CCCO)CC(=O)N21,-9.62% (inactive),7.32%,–,–
CC(=O)N[C@H](C(=O)N[C@@H](C)C(=O)N[C@H](C#N)CC(=O)O)C(C)C,11.1% (inactive),8.31%,–,–
COc1ccc(OCC(O)CN2CCCCCC2)cc1 (stereo unspecified),-0.764% (inactive),9.25%,–,–
Cc1c(C(=O)NCc2cccnc2)oc2ccc(S(=O)(=O)N3CCCCCC3)cc12,–,–,–,inactive

Structure (SMILES),"lipid storage change, negative = inhibition",cell number change,Potency,outcome
CCOC(=O)N1CCN(S(=O)(=O)c2ccc3c(c2)SC(C)C(=O)N3)CC1 (stereo unspecified),-9.6% (inactive),-22.8%,–,–
Nc1nc(-c2ccccc2)c(-c2ccc([N+](=O)[O-])cc2)s1,20.9% (inactive),0.729%,–,–
Cc1ccccc1OCCNc1ccc(C(F)(F)F)cc1[N+](=O)[O-],-9.82% (inactive),-21%,–,–
CC1=C(C(=O)N2CCc3ccccc32)C2(CCC(C)CC2)OC1=O (stereo unspecified),-2.81% (inactive),-7.54%,–,–
CC(=O)Nc1ccc(S(=O)(=O)Nc2nc3ccccc3s2)cc1,–,-10.9%,23.1 µM (active),–
CC(c1ccccc1)C1C(C#N)=C(N)OC2=C1C(=O)CC(C)(C)C2 (stereo unspecified),6.38% (inactive),–,–,–
COc1cccc(C(=O)Nc2cccc(NC(C)=O)c2)c1,13.3% (inactive),-21%,–,–
O=C(CCC1CCCN(C(=O)c2ccc3c(c2)OCO3)C1)N1CCN(c2ccccn2)CC1 (stereo unspecified),17.9% (inactive),-1.56%,–,–
Cc1cc(C)nc(N2CCC(C(=O)O)CC2)n1,1.1% (inactive),–,–,–
O=C(NC1CC2CCCC(C1)N2C(=O)Nc1ccccc1)c1ccncc1 (stereo unspecified),–,23.5%,–,inactive
CCOc1ccc(NC(=O)C2CCN(S(=O)(=O)c3ccc4c(c3)NC(=O)C(C)S4)CC2)cc1 (stereo unspecified),–,–,1.03 µM (active),–
O=C(O)c1nn(CC(=O)N2CCN(c3ncc(C(F)(F)F)cc3Cl)CC2)c(=O)c2ccccc12,–,-1.8%,0.82 µM (active),–
CCn1c(C)nnc1SCC(=O)NC1CCCCCC1,-7.91% (inactive),-4.99%,–,–
CCCCN(CC)C(=O)c1oc2ccc(S(=O)(=O)N3CCCC3)cc2c1C,–,-20.1%,11.6 µM (active),–
O=C(N/C(=C/c1ccccc1)C(=O)N1CCCCCC1)c1ccccc1,0.572% (inactive),10.3%,–,–
CC(C)(C)NC(=O)NC12CC3CC(CC(C3)C1)C2,7.75% (inactive),0.331%,–,–
Cc1ccc(S(=O)(=O)N2CCN(C(=O)c3nn(C(C)C)c(=O)c4ccccc34)CC2)cc1C,–,–,–,inactive
Cc1c(C(=O)NCCC2=CCCCC2)oc2ccc(S(=O)(=O)N3CCOCC3)cc12,16.1% (inactive),-13.3%,–,–
COCCNC(=O)C(OC(=O)c1cc2oc(C)cc2n1C)C(C)C (stereo unspecified),-24.2% (inactive),9.13%,–,–
O=C(COC(=O)c1ccccn1)Nc1cccc(Cl)c1Cl,10.9% (inactive),-0.814%,–,–
COc1ccc(NC(=O)COC(=O)Cc2cccs2)cc1OC,24.7% (inactive),-0.769%,–,–
CSCC(=O)N1CCCC(CO)(CCCc2ccccc2)C1 (stereo unspecified),20.8% (inactive),-13.7%,–,–
Cc1ncsc1C(=O)NCc1ccc(N2CCCC2=O)cc1,–,–,2.59 µM (active),–
CCOc1ccc(N(CC(=O)NCCSCc2ccccc2)S(C)(=O)=O)cc1,-19.5% (inactive),10.5%,–,–

Structure (SMILES),"lipid storage change, negative = inhibition",cell number change,Potency,outcome
CC(=O)OCC1=C(C(=O)O)N2C(=O)C(NC(=O)c3ccc(COc4ccc(Cl)cc4)o3)C2SC1 (stereo unspecified),–,12.1%,–,inactive
CCOc1ccc(S(=O)(=O)N2CCCC(C(=O)NCc3ccncc3)C2)cc1Cl (stereo unspecified),–,25.2%,1.03 µM (active),–
COc1ccc(C(=O)O)cc1S(=O)(=O)Nc1cc(Cl)ccc1N1CCOCC1,-0.213% (inactive),11.4%,–,–
COc1ccccc1CNC(=O)c1oc2ccc(S(=O)(=O)N3CCOCC3)cc2c1C,–,-8.7%,29.1 µM (active),–
O=C1CSC(c2cccnc2)N1c1ccc(Cl)cc1 (stereo unspecified),-4.47% (inactive),-17.2%,–,–
Cc1ccc(Cn2nnnc2CN2CCC(O)(c3cccnc3)CC2)cc1,14.9% (inactive),1.82%,–,–
CN(C)CCOCCOc1ccccc1-c1ccccc1,-6.88% (inactive),-9.8%,–,–
CCN1C(=O)N(c2ccc(C(C)=O)cc2)S(=O)(=O)c2ccccc21,20.2% (inactive),7.75%,–,–
CCCSc1nc(C)cc(=O)[nH]1,-10.3% (inactive),7.07%,–,–
CC(C)CCNC(=O)C1CCCN1C(=O)NC1CCCCC1 (stereo unspecified),0.129% (inactive),-5.55%,–,–
Cc1cc(C(=O)N(C)Cc2c(F)cccc2Cl)c2ccccc2n1,–,-7.26%,5.17 µM (active),–
COCCCn1c(=N)c(C(=O)NCC2CCCO2)cc2c(=O)n3cccc(C)c3nc21 (stereo unspecified),0.117% (inactive),-13.4%,–,–
Nc1ccc(S(=O)(=O)NC2=NCCCCC2)cc1,-2.11% (inactive),11.2%,–,–
Cc1cc(C)n2nc(Sc3ncccc3[N+](=O)[O-])nc2n1,–,-8.83%,–,inactive
CN1CCN(NC(=O)c2cc(S(=O)(=O)Nc3ccc(Cl)cc3)ccc2Cl)CC1,19% (inactive),18.2%,–,–
O=C1NC2(CCSC2)C(=O)N1CC(=O)N(Cc1ccccc1)C1CCS(=O)(=O)C1 (stereo unspecified),-0.0384% (inactive),1.14%,–,–
O=C(O)c1ccc(NC(=O)c2cn(-c3ccccc3)nc2-c2cccc(Cl)c2)cc1,-13.3% (inactive),4.66%,–,–
CCOc1cc(CNCCCN2CCOCC2)ccc1OCC(=O)Nc1cccc2ccccc12,–,9%,–,inactive
COc1ccc(CCNC(=O)CCCOc2cc(=O)n(C)c3ccccc23)cc1OC,-2.82% (inactive),11.7%,–,–
CCOc1cc(/C=C2\COc3ccccc3C2=O)ccc1OCC(=O)N(C)C,-22.5% (inactive),-5.65%,–,–
CCCCn1c(=O)[nH]c(=O)c2c1nc(-c1ccc(OCC)cc1)n2CC,13.4% (inactive),-8.47%,–,–
CCOc1ccccc1NS(=O)(=O)c1ccc2c(c1)n(C)c(=O)c(=O)n2C,0.5% (inactive),-6.25%,–,–
CCn1c(SCC(=O)Nc2cccc(S(=O)(=O)N(C)c3ccccc3)c2)nnc1C1CC1,-1.58% (inactive),0.735%,–,–
CCn1ccnc1CN1CCC(n2nccc2NC(=O)CCc2ccccc2)CC1,-5.74% (inactive),-1.05%,–,–

Structure (SMILES),"lipid storage change, negative = inhibition",cell number change,Potency,outcome
CNC(=O)Nc1cccc(C(F)(F)F)c1,10.6% (inactive),3.39%,–,–
O=C(NC1CCN(C(=O)Nc2ccc(F)cc2)CC1)c1ccccc1F,–,–,6.51 µM (active),–
CCN(CC)CCNC(=O)c1ccccc1N,–,-10.7%,23.1 µM (active),–
COc1ccc(Cl)cc1NC(=O)CN1CCN(Cc2ccccc2)CC1,-7.01% (inactive),1.46%,–,–
COc1ccc(S(=O)(=O)NCC2CCCO2)cc1C(=O)O (stereo unspecified),-1.07% (inactive),10.7%,–,–
COc1ccc(COC(=O)C2CC(=O)N(Cc3ccc(C)cc3)C2)cc1 (stereo unspecified),–,-16.1%,–,inactive [at 0.369 µM]
O=C(CSc1ncn[nH]1)N1CCN(S(=O)(=O)c2ccccc2)CC1,4.24% (inactive),11.4%,–,–
CC(=O)c1c(C)nn(C(C)CC(=O)O)c1C (stereo unspecified),-5.84% (inactive),-4.59%,–,–
COC(=O)c1ccc(S(=O)(=O)N2CCCN(Cc3cccc(Br)c3F)CC2)n1C,25.4% (inactive),–,–,–
COc1cccc(C2CCCN2Cc2nc(CC3CC3)no2)c1 (stereo unspecified),13.7% (inactive),-10.7%,–,–
O=C(COC(=O)CCOc1ccccc1)NCCC1=CCCCC1,10.3% (inactive),10.9%,–,–
Cc1ccc(S(=O)(=O)CCc2nc3ccccc3s2)cc1,3.52% (inactive),-0.805%,–,–
Cc1nc2ccccc2c(N)c1C(=O)/C=C/c1ccccc1,–,-20.1%,14.6 µM (active),–
CCCOc1ccc(C2NC(=O)CCC2[N+](=O)[O-])cc1 (stereo unspecified),–,-7.92%,–,inactive
CC1=NN(C(=O)Cc2ccc([N+](=O)[O-])cc2)C(O)(C(F)(F)C(F)(F)F)C1 (stereo unspecified),5.48% (inactive),24%,–,–
CSc1ncccc1C(=O)Nc1cccc(S(=O)(=O)N2CCCCC2)c1,–,0.775%,16.4 µM (active),–
CCOC(=O)C1=C(COC(=O)/C=C/c2cccc(OC)c2OC)NC(=O)NC1C (stereo unspecified),–,–,–,inactive
O=S(=O)(c1ccccc1)c1nnn2c1nc(NC1CCN(Cc3ccccc3)CC1)c1cc(Cl)ccc12,–,-5.44%,18.4 µM (active),–
N#CC1(NC(=O)COc2ccccc2[N+](=O)[O-])CCCCC1,–,–,–,inactive
COc1ccc(NC(=O)CCNS(=O)(=O)c2cc(Br)cnc2N)c(OC)c1,–,–,–,inactive
CC1Sc2ccc(S(=O)(=O)NCCc3ccc(S(N)(=O)=O)cc3)cc2NC1=O (stereo unspecified),–,-0.885%,2.59 µM (active),–
O=C1CN(C(=O)CNC(=O)c2cccc(Cl)c2)c2ccccc2N1,0.224% (inactive),17%,–,–
